# Hits are enriched below; roughly 19% of the tested compounds scored in any of these assays.
# HepG2 tox: qHTS for Inhibitors of TGF-b: Cytotox Counterscreen | AID 588856, 2011 | actives 0.76% (n = 410,000) | HepG2 CAGA-GFP viability, ATP luminescence, 18 h | Potency, µM (titrated, usually from 46.1 µM), for the others: at the highest dose activity change, negative = cytotoxicity, most hits filed as cytotoxic; also: potency is read from the fitted curve at half-maximal effect
#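 CellTiter-Glo luminescence gave cytotoxicity after 18 hours at 37 degrees C. The cells were HepG2 CAGA-GFP in 1% FBS DMEM, stimulated with 500 pg/mL TGF-beta after compound addition. %Activity was normalised to no-cell wells (complete cell-killing) and DMSO (no toxicity), and curves were fitted and classified.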
# IL-1B inflam inh: qHTS for Inhibitors of Inflammasome Signaling: IL-1-beta AlphaLISA Primary Screen | THP-1 LPS/ATP IL-1B secretion, AlphaLISA, 16 h; stronger effect = lower value | activity change, % at 57.5 µM | actives 4.7% (n = 360,000); in the data active = activity change below about -50%; inconclusive = mostly about -30% to -49%; also: % is scaled to controls: 0 for no effect and ±100 for the full control effect
#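 THP-1 cells pretreated 1 hr with compounds (up to 57.5 uM final), then stimulated with LPS (250 ng/mL final) plus ATP (1.25 mM final); secreted IL-1B measured by AlphaLISA after 16 hr, decreased signal indicating inhibition.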
# ASM inhibitor: Inhibitors of Secretory Acid Sphingomyelinase (S-ASM): qHTS; Sphingomyelin phosphodiesterase (Homo sapiens), P17405; placental ASM, HMU-PC fluorogenic substrate, 60 min; Potency, µM (titrated, usually from 57.5 µM), without a hit: at the top dose activity change, negative = inhibition, actives largely listed as inhibitors; actives 0.006% (n = 340,000); AID 504937, 2011; also: potency is read from the fitted curve at half-maximal effect
# Target sequence (P17405 47-631 limits assumed): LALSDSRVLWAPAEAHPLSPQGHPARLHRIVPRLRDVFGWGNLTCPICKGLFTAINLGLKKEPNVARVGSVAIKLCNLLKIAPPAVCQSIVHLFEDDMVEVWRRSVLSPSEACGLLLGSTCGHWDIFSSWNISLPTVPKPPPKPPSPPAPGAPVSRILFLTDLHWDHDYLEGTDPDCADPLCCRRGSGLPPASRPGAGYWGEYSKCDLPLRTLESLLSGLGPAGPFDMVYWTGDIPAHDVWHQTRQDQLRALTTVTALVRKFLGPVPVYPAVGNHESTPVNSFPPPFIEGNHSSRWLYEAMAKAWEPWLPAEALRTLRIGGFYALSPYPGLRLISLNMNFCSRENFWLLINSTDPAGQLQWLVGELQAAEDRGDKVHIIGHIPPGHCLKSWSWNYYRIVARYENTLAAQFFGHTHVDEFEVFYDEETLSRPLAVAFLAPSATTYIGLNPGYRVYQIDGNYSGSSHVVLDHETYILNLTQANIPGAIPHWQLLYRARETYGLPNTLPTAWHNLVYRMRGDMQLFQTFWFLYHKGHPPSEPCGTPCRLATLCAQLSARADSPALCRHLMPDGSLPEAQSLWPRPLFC
#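 Human placenta-derived ASM preincubated with compound 10 min at room temperature, then reacted with 9 uM (final) fluorogenic HMU-PC substrate for 60 min at 37 C. Stop solution raises pH to 10; fluorescence read at Ex 386/Em 447 nm.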
# TDP1 cell CPT: qHTS for Inhibitors of human tyrosyl-DNA phosphodiesterase 1 (TDP1): qHTS in cells in presence of CPT | Potency, µM (doses to about 46.2 µM), without a hit: at the highest dose activity change, negative = growth inhibition, actives largely listed as inhibitors | actives 12% (n = 420,000) | AID 686979, 2013 | chicken DT40 Tdp1-/-;hTDP1 cells + 20 nM CPT, ATP luminescence, 48 h; also: potency is read from the fitted curve at half-maximal effect; % is scaled to controls: 0 for no effect and ±100 for the full control effect; nearly all actives have a fitted effect of over 55% in size
#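 Cell growth measured by CellTiter-Glo luminescence after a minimum 48 h, 37 C compound exposure with 20 nM CPT in Tdp1-knockout DT40 cells stably expressing hTDP1, seeded 400/well; qHTS titration format.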
# TGFb inhibitor: qHTS for Inhibitors of TGF-b | actives 1.2% (n = 410,000) | AID 588855, 2011 | Potency, µM (series often up to 46.1 µM), without a hit: at the highest dose activity, negative = inhibition, most hits filed as inhibitors | HepG2 CAGA-GFP TGF-b/SMAD3 reporter, GFP fluorescence, 18 h; TGF-beta stimulated, 500 pg/mL final; also: potency is read from the fitted curve at half-maximal effect; % is scaled to controls: 0 for no effect and ±100 for the full control effect; nearly all actives have a fitted effect of over 65% in size
#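 Inhibition was scored as loss of TGF-beta-induced (500 pg/mL final, 18 hours, 37 degrees C) GFP in HEPG2 cells carrying a CAGA-GFP reporter, in DMEM with 1% FBS. Well GFP was summed per cell; Activity was normalised to unstimulated and stimulated DMSO wells, then concentration-response fitting.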
# DT40 TDP1 no CPT: qHTS for Inhibitors of human tyrosyl-DNA phosphodiesterase 1 (TDP1): qHTS in cells in absence of CPT; DT40 Tdp1-/- hTDP1 cells, no CPT, ATP luminescence, 48 h; Potency, µM (doses to about 46.2 µM), inactives show at the highest dose activity change, negative = growth inhibition, usual class: inhibitors; actives 15% (n = 420,000); also: potency is read from the fitted curve at half-maximal effect; % is scaled to controls: 0 for no effect and ±100 for the full control effect; nearly all actives have a fitted effect of over 55% in size
#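 DT40 Tdp1-/-;hTDP1 cells, no CPT (DMSO vehicle only), 400 cells/well; compounds pin-transferred; ≥48 hr, 37 °C; CellTiter-Glo 30 min RT dark, luminescence read.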
# Starred values were filed as active, the others as inactive; i = inactive; ? = inconclusive; nt = not tested or not shown. Unless noted, calls follow the shape of the dose curve; as a rule, active = well fitted curve in the direction sought with a large enough effect; inconclusive = small, poorly fitted or top-dose-only effect, or another doubt; inactive = no such curve, though single readings can be large; an effect the other way counts as inactive or inconclusive.
SMILES,HepG2 tox,IL-1B inflam inh,ASM inhibitor,TDP1 cell CPT,TGFb inhibitor,DT40 TDP1 no CPT
O=C(Cn1c(-c2ccccc2)noc1=O)Nc1ccc(N2CCCCCC2)cc1,1%,3,-5%,16µM*,3%,18µM*
COc1ccc(OC)c(C(C(=O)NCc2ccco2)N(C(=O)Cn2nnc3ccccc32)C2CC2)c1 (configuration not stated),-24%,0,0%,13µM*,10%,16µM*
Cc1ccc(Oc2cc(NC(=O)CCCn3nc([N+](=O)[O-])c(Cl)c3C)cc([N+](=O)[O-])c2)cc1,5%,38,-23%,21µM*,-2%,23µM*
CCC(c1ccc(O)c(O)c1)C(CC)c1ccc(O)c(O)c1 (configuration not stated),-19%,-99*,-14%,2.9µM*,?,1.8µM*
Cc1nc(C(C)NC(=O)c2cc(COc3ccc(C)c(C)c3)on2)c(C)s1 (configuration not stated),-6%,-12,2%,?,7%,?
C=CC[C@H](CC(=O)N[C@H](CO)Cc1ccccc1)C(=O)N[C@H](COC(=O)[C@@H](CC=C)Cc1ccc(F)cc1)Cc1c[nH]c2ccccc12,-9%,-10,-7%,-2%,-19%,-10%
COc1cc(NC(=O)CSc2nc3c(c(=O)n(C)c(=O)n3C)n2C)cc(OC)c1,1%,5,-1%,-19%,2%,0%
CCC(C)NC(=O)Cn1c(=O)ccc2cc(S(=O)(=O)N3CCCC3)ccc21 (configuration not stated),-8%,nt,nt,?,23%,?
Cc1ccccc1S(=O)(=O)Cc1ccc(C(=O)NC2CCCCC2)o1,-20%,?,-2%,21µM*,-2%,?
Cc1ccc(-n2cc(CCCCCCCCC(=O)O)nn2)cc1,-3%,6,0%,-2%,?,9%
O=C(CSc1nnnn1C1CCCCC1)Nc1cccc(NC(=O)c2ccco2)c1,-96%,-23,-6%,5.8µM*,0%,4.1µM*
CN(C)c1ccc(-c2ccnc3c2CC(C)(C(=O)NCC2CC2)O3)cc1 (configuration not stated),-42%,20,nt,5.2µM*,-30%,5.2µM*
CC(=O)c1cccc(NC(=O)c2ccc3c(c2)c(C)c(C)n3Cc2ccc(Cl)cc2)c1,-30%,nt,nt,15µM*,?,9.2µM*
Fc1ccc(-c2noc3ncnc(N4CCN(c5ccccc5)CC4)c23)cc1,2%,nt,nt,?,-1%,?
Cc1cc(C)cc(OCC(=O)Nc2c(C)ccc3nsnc23)c1,-13%,nt,nt,?,5%,-25%
CN1CCN(c2ccc(CNC(=O)C3(C)Cc4c(-c5ccc(C(N)=O)cc5)ccnc4O3)cc2)CC1 (configuration not stated),-11%,-4,nt,-17%,-4%,-16%
COc1cc(C(c2sc3nc(C)nn3c2O)N2CCC3(CC2)OCCO3)cc(OC)c1OC (configuration not stated),-7%,6,-1%,16µM*,-4%,16µM*
O=C(Cc1ccccc1)NCC(=O)N/N=C/c1ccc(C(=O)O)cc1,-7%,15,7%,-3%,12%,-2%
CCCCNC(=O)C1c2ccccc2OCC(=O)N1Cc1ccccc1 (configuration not stated),nt,36,nt,?,nt,?
c1ccc(-c2noc(-c3ccc4c(c3)OCO4)n2)nc1,1.6µM*,6,-1%,5.2µM*,-10%,5.2µM*
COc1ccccc1COc1ccc2c(C)c(CC(=O)O)c(=O)oc2c1C,-4%,6,39%,4%,1%,9%
CC(C)Oc1ccc(C(CCN)C2CCCCC2)cc1 (configuration not stated),11µM*,-99*,-5%,13µM*,?,8.2µM*
COc1ccccc1CCC(=O)Nc1ccc(S(=O)(=O)Nc2nccs2)cc1,4%,13,2%,2%,-15%,-4%
Cc1ccc(CN2CCSc3ccc(C(=O)NCCc4ccccc4)cc32)cc1,-4%,nt,nt,23µM*,-14%,23µM*
COc1ccc(NC(=O)CN(C)C(=O)C(Sc2ccccc2)c2ccccc2)cc1 (configuration not stated),-28%,6,-3%,16µM*,?,?
SMILES,HepG2 tox,IL-1B inflam inh,ASM inhibitor,TDP1 cell CPT,TGFb inhibitor,DT40 TDP1 no CPT
O=C(CCNS(=O)(=O)c1ccc2[nH]c(=O)oc2c1)Nc1cccc(Br)c1,25%,30,1%,11%,2%,16%
CCCn1c(=O)c2sccc2n2c(CCCC(=O)Nc3ccc(C)c(F)c3)nnc12,-10%,nt,nt,?,-17%,23µM*
COc1ccc(NC(=S)N2CCN(S(=O)(=O)c3ccccc3)CC2)cc1OC,0%,i,2%,-19%,-3%,-17%
Clc1cccc(-n2ncc3c(N4CCC(Cc5ccccc5)CC4)ncnc32)c1,10%,nt,nt,-15%,6%,-3%
COc1ccc(N2CCN(c3ccc(N4C(=O)COCC4=O)cc3[N+](=O)[O-])CC2)cc1,-14%,-4,-10%,?,3%,9.2µM*
Cc1ccc(Nc2nc(-c3ccncc3)cs2)cc1,-38%,-4,-1%,?,-10%,?
CC(C)(C)OC(=O)CC[C@@H](C(=O)N1CCN(C(=O)OC(C)(C)C)CC1)n1cc(C(Cc2ccc(O)cc2)NC(=O)OC(C)(C)C)nn1 (some centres not stated),-20%,-27,-3%,18µM*,?,16µM*
CCCCN1/C(=C/c2cccc[n+]2C)Sc2cc(NC(C)=O)ccc21,-17%,8,-1%,-5%,-4%,-14%
COc1ccccc1CNC(=O)C1(C)CCN1C(=O)C1(c2ccccc2)CC1 (configuration not stated),-12%,-26,nt,16µM*,-12%,26µM*
CC(C)(C)C#CCn1c(/C=[N+](\[O-])C2CCCCC2)nc2ccccc21,-27%,18,-3%,12µM*,?,18µM*

# Screening data as filed in PubChem.
